Experimental data: PubChem BioAssay (EPA / NIEHS)
Results filed as inconclusive are left out. Where a structure was tested more than once in an assay, its records may differ in their call. Calls of active or inactive are those of the source. Rule for the calls, unless noted: active = hit-call score of the fitted dose curve at least 0.9, where 1 is the maximum; inconclusive = response in the unintended direction; inactive = score below 0.9.

What was measured:
[1] = target: human Peroxisome Proliferator-activated Receptor alpha (PPARa), PPARA (gene 5465) (UniProt Q07869); assay: ATG_PPARa_TRANS: Attagene TRANS-FACTORIAL HepG2 Assay for human Peroxisome Proliferator-activated Receptor alpha (PPARa) (AID 2283001);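 for AC50: potency for gain of reporter signal over DMSO so agonist or activator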
Method in brief: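 Cells (HepG2) are transfected with multiple reporter transcription units, exposed to chemical for 24 h, then total RNA is reverse-transcribed and amplified. Labelled products are quantified by capillary electrophoresis; induction is referenced to DMSO.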

[2] = target: human Peroxisome Proliferator-activated Receptor delta (PPARd), PPARD (gene 5467) (UniProt Q03181); assay: ATG_PPARd_TRANS: Attagene TRANS-FACTORIAL HepG2 Assay for human Peroxisome Proliferator-activated Receptor delta (PPARd) (AID 2283002)
Method in brief: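 HepG2 cells transiently transfected with multiplexed GAL4-UAS reporter units and exogenous chimeric NR-Gal4 proteins; 24 h compound exposure. Reporter mRNA measured by RT-PCR, 6-FAM labelling, HpaI digestion and capillary electrophoresis; gain of signal versus DMSO.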

[3] = target: Peroxisome proliferator-activated receptor gamma (Homo sapiens) (UniProt P37231); assay: ATG_PPARg_TRANS: Attagene TRANS-FACTORIAL HepG2 Assay for human Peroxisome Proliferator-activated Receptor-gamma (PPARg) (AID 2283007)
Method in brief: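 Liver-derived HepG2 cells expressing an exogenous NR-Gal4 chimera alongside GAL4-UAS reporter genes; 24 h exposure. Fluorescence of reporter RT-PCR products, separated by capillary electrophoresis, gives mRNA induction relative to DMSO.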

[4] = target: Nuclear receptor subfamily 1 group I member 2 (Homo sapiens) (UniProt O75469); assay: ATG_PXR_TRANS: Attagene TRANS-FACTORIAL HepG2 Assay for human Pregnane X Receptor (PXR) (AID 2283008)
Method in brief: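 HepG2 transfected (FuGene 6) with GAL4-UAS reporter units + PXR-Gal4 chimera; dosed 24 h. Total RNA → oligo(dT) RT → PCR → 6-FAM primer extension → HpaI cut → CE. Gain-of-signal vs DMSO.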

[5] = target: human RAR-related Orphan Receptor gamma (RORg), RORC (gene 6097) (UniProt P51449); assay: ATG_RORg_TRANS: Attagene TRANS-FACTORIAL HepG2 Assay for human RAR-related Orphan Receptor gamma (RORg) (AID 2283011)
Method in brief: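 Chimeric RORg-Gal4 transactivation in transfected HepG2; 24 h exposure; RT-PCR/capillary electrophoresis readout of reporter mRNA, DMSO baseline.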

[6] = read-out: Intercellular Adhesion Molecule 1 (ICAM1), ICAM1 (gene 3383); assay: BSK_3C_ICAM1: BioMAP Diversity Plus: 3C Assay for Intercellular Adhesion Molecule 1 (ICAM1) Biomarker Activity (AID 2283003; active = hit-call score of the fitted dose curve at least 0.9, where 1 is the maximum; inactive = score below 0.9); settings: primary human endothelial cells (HUVEC); actives raise or lower the signal
Method in brief: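 Chemicals are dosed onto primary human umbilical vein endothelium (3C system). After 24 h, ICAM-1 is measured by ELISA, and responses are fitted bidirectionally relative to DMSO.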

[7] = BSK_3C_Proliferation: Cell Proliferation Assessment in the BioMAP Diversity Plus: 3C Assay (AID 2283006; active = hit-call score of the fitted dose curve at least 0.9, where 1 is the maximum; inactive = score below 0.9;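 for AC50: potency may reflect either rise or fall in cell number versus DMSO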); settings: primary human endothelial cells (HUVEC)
Method in brief: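 Cells (human umbilical vein endothelial, sub-confluent) receive test chemical; after 48 h they are fixed in 10% trichloroacetic acid, stained with 0.1% SRB and read at 560 nm. Activity is referenced to DMSO, fitting increases and decreases.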

[8] = target: human RAR-related Orphan Receptor beta (RORb), RORB (gene 6096) (UniProt Q92753); assay: ATG_RORb_TRANS: Attagene TRANS-FACTORIAL HepG2 Assay for human RAR-related Orphan Receptor beta (RORb) (AID 2283010)
Method in brief: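 Transfect HepG2 with multiple GAL4-UAS reporter transcription units; dose chemicals for 24 h; isolate RNA, reverse-transcribe and PCR-amplify reporter sequences; label, digest and resolve fragments by capillary electrophoresis; fit increases relative to DMSO.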

[9] = target: human Retinoic Acid Receptor gamma (RARg), RARG (gene 5916) (UniProt P13631); assay: ATG_RARg_TRANS: Attagene TRANS-FACTORIAL HepG2 Assay for human Retinoic Acid Receptor gamma (RARg) (AID 2283009)
Method in brief: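 TRANS format measured activity of exogenous NR-GAL4 fusion (RARg) in transfected HepG2 liver cells after 24 h dosing. Induced reporter RNA was detected by RT-PCR/capillary electrophoresis fluorescence, analysed in the positive direction against DMSO.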

[10] = target: Retinoic acid receptor alpha (Homo sapiens) (UniProt P10276); assay: ATG_RARa_TRANS: Attagene TRANS-FACTORIAL HepG2 Assay for human Retinoic Acid Receptor alpha (RARa) (AID 2283005)
Method in brief: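 HepG2 cells transiently transfected with multiple reporter units expressing chimeric RARα-GAL4 fusion, with GAL4-UAS-driven reporters. After 24 h compound exposure, reporter mRNA induction quantified by RT-PCR and capillary electrophoresis with fluorescent labeling; gain-of-signal fitted relative to DMSO control.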

Measured: AC50

human RAR-related Orphan Receptor gamma (RORg), RORC (gene 6097), sequence (P51449 whole entry, looked up, the tested form may be a part): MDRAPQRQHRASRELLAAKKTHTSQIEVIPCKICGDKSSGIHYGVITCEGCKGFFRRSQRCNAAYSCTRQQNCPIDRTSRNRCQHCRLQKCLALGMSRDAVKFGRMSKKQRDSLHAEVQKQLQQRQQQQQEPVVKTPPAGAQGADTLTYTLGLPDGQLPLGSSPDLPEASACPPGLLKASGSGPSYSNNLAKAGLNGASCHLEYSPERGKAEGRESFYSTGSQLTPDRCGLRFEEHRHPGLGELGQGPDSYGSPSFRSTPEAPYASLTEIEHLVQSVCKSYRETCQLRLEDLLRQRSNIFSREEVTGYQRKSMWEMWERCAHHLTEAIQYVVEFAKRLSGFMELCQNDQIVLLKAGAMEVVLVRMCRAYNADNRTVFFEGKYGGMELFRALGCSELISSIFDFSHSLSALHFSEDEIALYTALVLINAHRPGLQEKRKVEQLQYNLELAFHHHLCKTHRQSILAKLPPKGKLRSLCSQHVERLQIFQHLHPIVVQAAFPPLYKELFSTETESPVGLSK
human Peroxisome Proliferator-activated Receptor delta (PPARd), PPARD (gene 5467), sequence (Q03181 whole entry, looked up, the tested form may be a part): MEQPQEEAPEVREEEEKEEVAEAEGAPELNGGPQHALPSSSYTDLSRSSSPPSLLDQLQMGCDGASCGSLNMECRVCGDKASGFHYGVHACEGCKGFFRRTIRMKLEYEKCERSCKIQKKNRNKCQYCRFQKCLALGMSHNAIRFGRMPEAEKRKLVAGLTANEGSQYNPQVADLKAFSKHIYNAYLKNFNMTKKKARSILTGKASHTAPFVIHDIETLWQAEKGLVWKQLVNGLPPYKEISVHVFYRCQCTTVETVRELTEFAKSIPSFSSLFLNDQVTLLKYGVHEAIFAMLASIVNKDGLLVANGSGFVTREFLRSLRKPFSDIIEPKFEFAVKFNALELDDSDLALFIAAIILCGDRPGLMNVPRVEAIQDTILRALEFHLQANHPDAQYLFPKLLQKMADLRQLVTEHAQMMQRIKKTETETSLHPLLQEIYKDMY
Peroxisome proliferator-activated receptor gamma (Homo sapiens), sequence (P37231 whole entry, looked up, the tested form may be a part): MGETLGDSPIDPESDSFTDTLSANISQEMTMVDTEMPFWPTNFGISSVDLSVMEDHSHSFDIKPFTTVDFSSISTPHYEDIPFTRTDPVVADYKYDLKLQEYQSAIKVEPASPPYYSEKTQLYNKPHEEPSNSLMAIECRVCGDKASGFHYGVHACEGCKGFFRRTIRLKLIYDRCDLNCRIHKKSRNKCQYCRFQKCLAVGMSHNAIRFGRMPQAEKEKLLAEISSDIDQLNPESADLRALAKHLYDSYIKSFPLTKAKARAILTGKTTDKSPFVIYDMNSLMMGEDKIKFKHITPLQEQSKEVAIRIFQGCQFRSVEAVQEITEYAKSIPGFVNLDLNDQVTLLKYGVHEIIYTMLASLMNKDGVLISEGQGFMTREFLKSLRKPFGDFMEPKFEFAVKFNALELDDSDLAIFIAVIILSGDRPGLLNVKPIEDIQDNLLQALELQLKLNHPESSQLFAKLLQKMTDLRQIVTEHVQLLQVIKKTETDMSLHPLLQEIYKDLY
human RAR-related Orphan Receptor beta (RORb), RORB (gene 6096), sequence (Q92753 whole entry, looked up, the tested form may be a part): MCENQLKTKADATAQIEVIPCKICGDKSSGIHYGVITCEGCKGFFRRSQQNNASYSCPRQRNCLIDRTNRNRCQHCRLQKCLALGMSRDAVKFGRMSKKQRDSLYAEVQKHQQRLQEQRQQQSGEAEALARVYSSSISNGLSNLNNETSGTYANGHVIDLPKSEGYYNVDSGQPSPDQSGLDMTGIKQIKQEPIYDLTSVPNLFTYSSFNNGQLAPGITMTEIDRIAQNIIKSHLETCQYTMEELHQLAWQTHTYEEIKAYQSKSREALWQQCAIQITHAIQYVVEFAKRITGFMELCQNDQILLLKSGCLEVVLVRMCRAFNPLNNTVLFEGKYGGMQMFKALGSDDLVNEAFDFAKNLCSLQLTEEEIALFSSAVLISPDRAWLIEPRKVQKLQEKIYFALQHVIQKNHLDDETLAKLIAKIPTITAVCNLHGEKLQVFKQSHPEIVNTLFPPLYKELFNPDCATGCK
human Peroxisome Proliferator-activated Receptor alpha (PPARa), PPARA (gene 5465), sequence (Q07869 whole entry, looked up): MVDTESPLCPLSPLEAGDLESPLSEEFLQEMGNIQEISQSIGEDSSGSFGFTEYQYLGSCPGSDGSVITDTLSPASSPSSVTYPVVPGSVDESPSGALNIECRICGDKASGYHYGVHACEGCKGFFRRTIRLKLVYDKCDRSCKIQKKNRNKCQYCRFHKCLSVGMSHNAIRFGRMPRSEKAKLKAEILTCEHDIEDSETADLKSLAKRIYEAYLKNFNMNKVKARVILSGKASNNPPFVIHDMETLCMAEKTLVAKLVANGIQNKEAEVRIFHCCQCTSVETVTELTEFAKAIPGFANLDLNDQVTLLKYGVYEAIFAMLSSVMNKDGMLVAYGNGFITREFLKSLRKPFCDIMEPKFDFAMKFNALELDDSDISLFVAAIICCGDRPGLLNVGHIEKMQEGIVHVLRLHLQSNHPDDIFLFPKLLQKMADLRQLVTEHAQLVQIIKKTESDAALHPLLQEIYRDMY
Nuclear receptor subfamily 1 group I member 2 (Homo sapiens), sequence (O75469 whole entry, looked up, the tested form may be a part): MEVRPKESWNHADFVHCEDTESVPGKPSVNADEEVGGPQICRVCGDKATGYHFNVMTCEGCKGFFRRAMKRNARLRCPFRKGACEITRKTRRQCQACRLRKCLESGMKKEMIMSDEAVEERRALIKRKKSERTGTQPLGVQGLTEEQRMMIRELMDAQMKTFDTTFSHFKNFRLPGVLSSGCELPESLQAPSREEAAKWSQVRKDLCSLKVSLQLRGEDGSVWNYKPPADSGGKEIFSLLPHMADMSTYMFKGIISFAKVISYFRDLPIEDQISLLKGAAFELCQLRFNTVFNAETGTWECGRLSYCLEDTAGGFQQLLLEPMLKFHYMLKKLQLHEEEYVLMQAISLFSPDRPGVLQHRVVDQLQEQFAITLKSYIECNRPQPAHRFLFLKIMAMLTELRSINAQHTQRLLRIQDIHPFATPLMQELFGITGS
Retinoic acid receptor alpha (Homo sapiens), sequence (P10276 whole entry, looked up, the tested form may be a part): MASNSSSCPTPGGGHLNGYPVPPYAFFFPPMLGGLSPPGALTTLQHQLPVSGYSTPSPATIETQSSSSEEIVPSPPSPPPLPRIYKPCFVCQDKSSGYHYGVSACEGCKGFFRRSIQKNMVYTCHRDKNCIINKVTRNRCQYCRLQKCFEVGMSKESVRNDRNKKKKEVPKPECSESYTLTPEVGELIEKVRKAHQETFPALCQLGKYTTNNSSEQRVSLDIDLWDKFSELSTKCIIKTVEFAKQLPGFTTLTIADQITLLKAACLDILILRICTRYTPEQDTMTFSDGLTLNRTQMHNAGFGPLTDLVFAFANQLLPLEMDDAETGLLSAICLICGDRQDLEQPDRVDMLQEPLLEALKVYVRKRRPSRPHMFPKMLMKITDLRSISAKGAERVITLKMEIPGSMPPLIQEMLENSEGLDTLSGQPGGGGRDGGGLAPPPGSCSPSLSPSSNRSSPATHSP
human Retinoic Acid Receptor gamma (RARg), RARG (gene 5916), sequence (P13631 whole entry, looked up, the tested form may be a part): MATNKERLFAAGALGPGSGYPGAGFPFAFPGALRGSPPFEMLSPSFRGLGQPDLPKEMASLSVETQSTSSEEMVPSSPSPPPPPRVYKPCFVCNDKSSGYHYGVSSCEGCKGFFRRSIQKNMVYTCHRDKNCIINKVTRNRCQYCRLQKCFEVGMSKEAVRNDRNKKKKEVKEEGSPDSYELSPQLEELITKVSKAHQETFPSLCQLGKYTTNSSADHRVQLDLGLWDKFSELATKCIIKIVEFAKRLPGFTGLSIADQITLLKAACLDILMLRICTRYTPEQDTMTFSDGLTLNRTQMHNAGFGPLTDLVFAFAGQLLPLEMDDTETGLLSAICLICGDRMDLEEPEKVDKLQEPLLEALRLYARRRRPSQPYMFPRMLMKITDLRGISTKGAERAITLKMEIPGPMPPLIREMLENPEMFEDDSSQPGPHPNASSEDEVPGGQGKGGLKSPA

N#Cc1ccccc1
inactive: [1] | [2] | [3] | [4] | [5]

O=C(O)c1cn(C2CC2)c2cc(N3CCNCC3)c(F)cc2c1=O
inactive: [1] | [6] | [7] | [3] | [4]

O=C(O)C[C@H](O)C[C@H](O)/C=C/c1c(C2CC2)nc2ccccc2c1-c1ccc(F)cc1
active: [7] 1.95 µM | [3] 20.2 µM
inactive: [1] | [6] | [4] | [8]

CC(C)c1ccc(C(C)C)cc1
inactive: [1] | [4] | [8]
active: [6] 35.8 µM | [7] 33.8 µM

Clc1ccc(Cl)c(Cl)c1Cl
inactive: [1] | [2] | [4] | [5]

C=C[Si](OCC)(OCC)OCC
inactive: [1] | [6] | [7] | [5]
active: [4] 2.2 µM

CN(C)CCOCCN(C)C
inactive: [1] | [2] | [4] | [8]

CCO[Si](CCCS)(OCC)OCC
inactive: [1] | [2] | [4] | [8] | [5]

CCc1c(C)cc(N)c(CC)c1N
active: [4] 100 µM
inactive: [1] | [6] | [7] | [3]

c1cc(C(c2ccc(OCC3CO3)cc2)c2ccc(OCC3CO3)cc2)ccc1OCC1CO1 (configuration not stated)
inactive: [1] | [2] | [4]

OC1OC[C@@H](O)[C@H](O)[C@H]1O (some centres not stated)
inactive: [1] | [6] | [7] | [3] | [8] | [5]

O=S(=O)(O)c1ccc(O)c2ncccc12
inactive: [1] | [2] | [4] | [8] | [5]

Nc1cc([N+](=O)[O-])ccc1Cl
active: [3] 49.8 µM
inactive: [1] | [6] | [7] | [4] | [5]

O=C(O)COCCN1CCN(C(c2ccccc2)c2ccc(Cl)cc2)CC1 (configuration not stated)
inactive: [1] | [2] | [4]

CCCCOCCOCCOCCOCCO
inactive: [1] | [2] | [8] | [5]

C=COCCOCCOCCOC=C
inactive: [1] | [2] | [4]

C=CCOC(=O)CCC1CCCCC1
active: [7] 31.6 µM
inactive: [1] | [6] | [7] | [3] | [4]

COCCOCCOCCOCCOCCO
inactive: [1] | [2] | [8] | [5]

CC(O)C(C)O (configuration not stated)
inactive: [1] | [2] | [4] | [8] | [5]

O=c1[nH]nnc2ccccc12
inactive: [1] | [2] | [4]

O=C[C@@H](O)[C@H](O)[C@H](O)CO
inactive: [1] | [2] | [3] | [9] | [8]

CCCCCCCCCC=O
inactive: [6] | [7]
active: [1] 29.6 µM | [3] 45.4 µM

CCCCCCCCCCCCCCCC(=O)OC[C@H](O)[C@H]1OC(=O)C(O)=C1O
inactive: [1] | [2] | [3] | [5]

CCCCCCCCCCCCOCCO
active: [3] 33.4 µM
inactive: [1] | [10]

Clc1sc(Cl)c(Cl)c1Cl
inactive: [1] | [2] | [4]

CC(C)(C)C(=O)c1ccccc1
inactive: [1] | [2] | [4] | [8] | [5]

O=C1c2ccccc2C(=O)N1SC1CCCCC1
inactive: [1] | [2] | [4]

CCC(O)CO (configuration not stated)
inactive: [1] | [2] | [4]

Cc1ncc([N+](=O)[O-])n1C
inactive: [1] | [2] | [4] | [8]

CC1=CCC(O)(C(C)C)CC1 (configuration not stated)
inactive: [1] | [2] | [4] | [8] | [5]

CC1(C)[C@@H]2CC[C@@]1(C)[C@H](O)C2
inactive: [1] | [2] | [4] | [5]

C=C[C@@H](C)CCC=C(C)C
inactive: [1] | [2] | [4] | [8] | [5]

Sc1nc(S)nc(S)n1
inactive: [1] | [2] | [4] | [8] | [5]

NC(=O)c1ccccc1Cl
inactive: [1] | [2] | [3] | [8] | [5]

CCCCCCCCC=O
active: [1] 100 µM
inactive: [6] | [7] | [8]

N#Cc1ccc(CC(=NNC(=O)Nc2ccc(OC(F)(F)F)cc2)c2cccc(C(F)(F)F)c2)cc1
active: [3] 26.9 µM
inactive: [1] | [6] | [7] | [4]

CC(C)C[C@H]1C(=O)N2CCC[C@H]2[C@]2(O)O[C@](NC(=O)[C@@H]3C=C4c5cccc6[nH]c(Br)c(c56)C[C@H]4N(C)C3)(C(C)C)C(=O)N12
inactive: [5]

O=C(O)CCCCCCCCCCC(=O)O
inactive: [1] | [4] | [8]

CCCCCC=CCC(=O)OC
active: [3] 75.4 µM
inactive: [1] | [4] | [8]

CC(C)[C@H]1CC[C@@H](C)CC1=O
inactive: [1] | [4] | [8]

CCCC(=O)C(C)=O
inactive: [1] | [4] | [8] | [5]

CC(=O)OCc1ccc2c(c1)OCO2
inactive: [1] | [4] | [8] | [5]

OCC(CO)(CO)COCC(CO)(CO)CO
inactive: [1] | [4]

COc1ccc(Cl)cc1C
inactive: [1] | [4]

CC1COc2ccccc2N1C(=O)C(Cl)Cl (configuration not stated)
active: [7] 5.24 µM | [4] 6.46 µM
inactive: [2] | [6] | [3]
